Experiment [1] is described as follows: qHTS assay for environmental chemicals that activate the Aryl hydrocarbon Receptor (AhR) signaling pathway (AID 651777). Further: nearly all actives have a fitted effect of over 15% in size. The following applies: 1A2-DRE human hepatoma cells, luciferase, 24 h; stronger effect = higher value. In a few lines: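 AhR activation is scored as a rise in luciferase from a stable DRE–CYP1A2 promoter construct in human hepatoma cells. Treatment lasts 24 hr at 37 C; detection uses One-Glo after 30 min at room temperature.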

The target of experiment [2] is Peroxisome proliferator-activated receptor alpha (Homo sapiens) (UniProt Q07869). As to the kind of experiment: qHTS assay for small molecule agonists of the peroxisome proliferator-activated receptor alpha (PPARalpha) signaling pathway (AID 651778). The following applies: PathHunter PPARalpha complementation, chemiluminescence, 6 h; stronger effect = higher value. Summed up:
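Chemiluminescence from complemented enzyme reported PPARalpha activation in cells after 6 hr of compound treatment at 37 C. The detection reagent was incubated for 60 min at room temperature, and compounds were scored as agonists.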
For orientation: In qHTS, concentration-response curves come from the screen itself.

Experiment [3] deals with Arylsulfatase A (Homo sapiens) (UniProt P15289). The experiment in a line: qHTS screen for enhancers of Arylsulfatase A (ASA1): LOPAC Validation Assay (AID 720538). Further: potency means the concentration at half of the fitted maximal effect. The following applies: ASA enzyme activity, LOPAC qHTS enhancer assay; series mostly up to 57.5 µM. Summed up:
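First, ASA-I179S fibroblasts from an MLD patient adhered for 6 hrs. Next, compounds were added for 48h. Then pNCS substrate (0.5mM final) with lysis buffer reacted 14h at room temperature before NaOH stop and fluorescence measurement.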

Experiment [4] in a line: qHTS for compounds that reverse cellular toxicity of Amyloid beta (A-beta) peptide in yeast: LOPAC Validation Assay (AID 720559). The following applies: yeast expressing A-beta; series mostly up to 46.1 µM. In a few lines: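 Activity is expressed relative to DMSO and an equimolar ferric chloride/clioquinol mix. Compounds were pinned into medium with A-beta-expressing yeast, grown 48 hr at 30 C, then read by absorbance at 600 nm.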

Experiment [5] can be described thus: qHTS for small molecule inhibitors of Yes1 kinase: Counter Assay (AID 686950).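 Further: no kinase present so only ADP-Glo detection of a fixed ADP amount is tested; luminescence from ADP-Glo reporting ADP in a fixed ATP and ADP mixture.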 Particulars: series mostly up to 76.9 µM. In a few lines: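 Luminescence read-out from ADP-Glo quantifies a fixed ADP amount (0.02 mM ADP with 0.08 mM ATP) after 60 min at room temperature; signal is normalized between DMSO wells with ATP/ADP and with 0.1 mM ATP alone.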
In experiment [6] the target is Tyrosine-protein kinase Yes (Homo sapiens) (UniProt P07947). The experiment in a line: qHTS for small molecule inhibitors of Yes1 kinase: Primary Screen (AID 686947). Further: nearly all actives have a fitted effect of over 60% in size. Particulars: Yes1 kinase biochemical qHTS inhibition; series mostly up to 76.9 µM. Summed up: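 Yes1 (4 nM) preincubated 20 min with compound, then 60 min room-temperature reaction with 0.1 mM ATP and 0.3 mg/mL poly(E4Y) in pH 7.5 Tris, 10 mM MgCl2. ADP measured by ADP-Glo luminescence, normalised to enzyme/no-enzyme controls.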

“And” between values parts separate entries of the source, which are not always exact repeats. Equal values may be shown once. Records with an inconclusive call do not appear. Entries that show only a call come without a potency. A structure can be active in one record and inactive in another. The source made the active and inactive calls. The call rests on the fitted dose curve; in most records, active means well fitted curve in the direction sought with a large enough effect; inconclusive means small, poorly fitted or top-dose-only effect, or another doubt; inactive means no such curve, though single readings can be large; an effect the other way counts as inactive or inconclusive.

Sequence of Peroxisome proliferator-activated receptor alpha (Homo sapiens) (Q07869 whole entry, looked up): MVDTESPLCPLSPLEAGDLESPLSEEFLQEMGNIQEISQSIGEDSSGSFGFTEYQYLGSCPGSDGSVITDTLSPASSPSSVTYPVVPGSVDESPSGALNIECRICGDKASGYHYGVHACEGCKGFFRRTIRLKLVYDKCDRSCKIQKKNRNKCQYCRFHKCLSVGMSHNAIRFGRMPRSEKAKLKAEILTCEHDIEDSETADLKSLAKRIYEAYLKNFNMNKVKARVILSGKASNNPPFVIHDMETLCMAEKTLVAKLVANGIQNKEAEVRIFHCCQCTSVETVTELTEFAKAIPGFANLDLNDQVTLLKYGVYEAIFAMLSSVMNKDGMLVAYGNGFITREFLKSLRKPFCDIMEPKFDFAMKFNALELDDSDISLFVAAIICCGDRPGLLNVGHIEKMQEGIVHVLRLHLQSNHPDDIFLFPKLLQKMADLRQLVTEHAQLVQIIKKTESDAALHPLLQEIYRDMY
Sequence of Arylsulfatase A (Homo sapiens) (P15289 whole entry, looked up): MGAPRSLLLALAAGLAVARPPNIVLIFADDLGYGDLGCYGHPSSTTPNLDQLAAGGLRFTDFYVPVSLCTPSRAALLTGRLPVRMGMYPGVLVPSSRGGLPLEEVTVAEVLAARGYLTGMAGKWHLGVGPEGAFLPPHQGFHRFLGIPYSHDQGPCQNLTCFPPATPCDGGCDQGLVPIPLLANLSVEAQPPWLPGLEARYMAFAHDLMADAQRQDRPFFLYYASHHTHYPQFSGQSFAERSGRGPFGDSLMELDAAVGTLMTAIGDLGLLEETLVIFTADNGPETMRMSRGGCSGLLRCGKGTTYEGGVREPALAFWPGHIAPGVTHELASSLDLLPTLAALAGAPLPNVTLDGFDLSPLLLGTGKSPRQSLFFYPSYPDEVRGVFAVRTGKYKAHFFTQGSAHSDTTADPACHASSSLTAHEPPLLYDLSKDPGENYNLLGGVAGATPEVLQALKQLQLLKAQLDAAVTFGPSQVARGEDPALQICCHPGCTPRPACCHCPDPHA
Sequence of Tyrosine-protein kinase Yes (Homo sapiens) (P07947 whole entry, looked up): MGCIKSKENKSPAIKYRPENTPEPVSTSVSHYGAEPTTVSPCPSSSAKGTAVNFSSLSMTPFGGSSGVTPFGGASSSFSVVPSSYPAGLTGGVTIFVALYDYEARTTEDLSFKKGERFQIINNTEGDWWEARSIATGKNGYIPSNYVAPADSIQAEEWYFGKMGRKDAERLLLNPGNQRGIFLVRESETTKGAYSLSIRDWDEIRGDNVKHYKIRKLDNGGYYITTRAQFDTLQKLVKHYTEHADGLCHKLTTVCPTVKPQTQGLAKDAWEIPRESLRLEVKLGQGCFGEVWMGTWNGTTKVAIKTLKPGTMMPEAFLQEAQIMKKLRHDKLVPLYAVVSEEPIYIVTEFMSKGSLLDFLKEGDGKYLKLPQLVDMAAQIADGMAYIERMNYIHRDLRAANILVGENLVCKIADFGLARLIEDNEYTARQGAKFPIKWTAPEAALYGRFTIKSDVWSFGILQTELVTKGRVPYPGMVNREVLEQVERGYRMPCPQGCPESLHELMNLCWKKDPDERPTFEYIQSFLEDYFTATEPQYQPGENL

`CN(C)CCOC(C)(c1ccccc1)c1ccccn1` (stereo unspecified): the activation in experiment [1] was -1.5% (inactive). The max response in experiment [2] is -0.887% (inactive). For the same compound, the Potency result in experiment [3] is “inactive”.

On to `CC12CCC(CC1)C(C)(C)O2`, for which the activation in experiment [1] is -0.144% (inactive). Besides, the max response in experiment [2] is -0.195% (inactive). As for `C[C@]12CC[C@@H]3c4ccc(O)cc4CC[C@H]3[C@@H]1CCC2=O`, the activation in experiment [1] was 0.316% (inactive). Moreover, the max response in experiment [2] is -1.03% (inactive). In experiment [4], the outcome was inactive.

As for `CC1(C)[C@@H]2CC[C@@]1(C)C(=O)C2`, in experiment [1], the activation was 1.1% (inactive). The max response in experiment [2] was 1.14% (inactive). For the compound `CNC(=O)Oc1ccc2c(c1)[C@]1(C)CCN(C)[C@@H]1N2C`, in experiment [1], the activation is 2.6% (inactive). In experiment [2], the max response is -3.11% (inactive). Further, the call in experiment [4] was inactive.

As for `NCCNCCNCCNCCN`, the activation in experiment [1] is -0.491% (inactive) and -2.35% (inactive). In experiment [2], the max response is -1.59% (inactive) and -2.29% (inactive).

As to `CCN(CC)CCNC(=O)c1c(C)[nH]c(/C=C2\C(=O)Nc3ccc(F)cc32)c1C`, the outcome in experiment [5] was inactive. On to `C[C@](N)(Cc1ccc(O)cc1)C(=O)O`, for which the Potency entry in experiment [3] was “inactive”.

For the compound `CC[C@H]1CN2CCc3cc(OC)c(OC)cc3[C@@H]2C[C@@H]1C[C@H]1NCCc2cc(OC)c(OC)cc21`, the Potency entry in experiment [3] is “inactive”. The outcome in experiment [4] was inactive.

On to `CSc1ccc2c(c1)C(N1CCN(C)CC1)Cc1ccccc1S2` (stereo unspecified), for which, in experiment [3], the Potency result was “inactive”. The result in experiment [4] was inactive. In the case of `NC(N)=NCCC[C@H](N)C(=O)O`, the Potency result in experiment [3] was “inactive”. Further, in experiment [4], the call was inactive.

As to `CC1=C(CC(=O)O)c2cc(F)ccc2/C1=C\c1ccc(S(C)(=O)=O)cc1`, the Potency result in experiment [3] is “inactive”. In experiment [4], the outcome was inactive.

With `CC(C)(C(=O)O)c1ccc(C(O)CCCN2CCC(C(O)(c3ccccc3)c3ccccc3)CC2)cc1` (stereo unspecified), in experiment [3], the Potency result was “inactive”. Also, the result in experiment [4] was inactive. `CCCn1cnc2c1c(=O)n(CCCCC(C)=O)c(=O)n2C`: the Potency result in experiment [3] is “inactive”. Further, the outcome in experiment [4] was inactive.

For `NC(=O)c1ncn([C@@H]2O[C@H](CO)[C@@H](O)[C@H]2O)c1N`, the call in experiment [6] and in experiment [5] was inactive. Take `CCCCCCCCCCCCCCCC(=O)NCCO`: in experiment [3], the Potency result is “inactive”. For the same compound, the compound was called inactive in experiment [4].

Turning to `CC(C(O)c1ccc(O)cc1)N1CCC(Cc2ccccc2)CC1` (stereo unspecified), in experiment [3], the Potency result is “inactive”. In addition, the call in experiment [4] was inactive. Regarding `CCN(CC)CCCC(C)Nc1c2ccc(Cl)cc2nc2ccc(OC)cc12` (stereo unspecified), the Potency entry in experiment [3] is “inactive”. Moreover, in experiment [4], the call was inactive. `CNCCC(Oc1ccc(C(F)(F)F)cc1)c1ccccc1` (stereo unspecified): in experiment [4], the result was inactive. As to `CC(C)(C)[C@]1(O)CCN2C[C@H]3c4ccccc4CCc4cccc(c43)[C@@H]2C1`, the Potency result in experiment [3] was “inactive”. For the same compound, the outcome in experiment [4] was inactive. As for `CC(C)(C)c1onc(OCP(=O)(O)O)c1CC(N)C(=O)O` (stereo unspecified), the Potency entry in experiment [3] is “inactive and 4.26 µM (active)”. Besides, the compound was classed as inactive in experiment [4].

With `CCN(CC)CCNC(=O)c1cc(Cl)c(N)cc1OC`, the Potency entry in experiment [3] was “inactive”. Besides, the compound was classed as inactive in experiment [4]. Take `OCc1cc(C(O)CNCCCCCCOCCCCc2ccccc2)ccc1O` (stereo unspecified): the Potency entry in experiment [3] was “inactive”. In experiment [4], the compound was called inactive.

Regarding `CCN(CC)CCOC(=O)C1(C2CCCCC2)CCCCC1`, the result in experiment [4] was inactive.

For the compound `Nc1ncnc2c1ncn2[C@@H]1O[C@H](CO)[C@@H](O)[C@H]1O`, in experiment [4], the outcome was inactive. For the compound `CC(=O)OCC(=O)[C@@]1(O)CC[C@H]2[C@@H]3CCC4=CC(=O)CC[C@]4(C)[C@H]3C(=O)C[C@@]21C`, in experiment [3], the Potency result is “inactive”. The compound was classed as inactive in experiment [4]. Regarding `C#CCN(C)Cc1ccccc1`, the outcome in experiment [4] was inactive. Turning to `COCCOC(=O)C1=C(C)NC(C)=C(C(=O)OC/C=C/c2ccccc2)C1c1cccc([N+](=O)[O-])c1` (stereo unspecified), the outcome in experiment [4] was inactive.

Consider `N=c1c[n+](N2CCOCC2)[n-]o1`, for which the Potency result in experiment [3] is “inactive”. Further, in experiment [4], the compound was classed as inactive.

Regarding `CC(C)NC[C@H](O)c1ccc(O)c(O)c1`, the Potency entry in experiment [3] is “inactive”. The compound was called inactive in experiment [4].

Turning to `CN1CCN(C2Cc3ccccc3Sc3ccc(Cl)cc32)CC1` (stereo unspecified), the Potency result in experiment [3] is “inactive”. The result in experiment [4] was inactive. With `CSc1ccc2c(c1)N(CCC1CCCCN1C)c1ccccc1S2` (stereo unspecified), in experiment [4], the compound was classed as inactive. For `CC(C)C(=O)c1c(C(C)C)nn2ccccc12`, the Potency entry in experiment [3] is “inactive”. Further, in experiment [4], the outcome was inactive. Regarding `O=C1N=C(O)CN1/N=C/c1ccc(-c2ccc([N+](=O)[O-])cc2)o1`, in experiment [4], the result was inactive. For `OCCN1CCN(CCCN2c3ccccc3Sc3ccc(Cl)cc32)CC1`, the Potency result in experiment [3] is “inactive”. Besides, the compound was classed as inactive in experiment [4]. Consider `Cc1cc(N)c2ccccc2[n+]1CCCCCCCCCC[n+]1c(C)cc(N)c2ccccc21`, for which the Potency entry in experiment [3] is “inactive”. The compound was classed as inactive in experiment [4]. Regarding `Nc1cc(=O)[nH]c(N)n1`, in experiment [3], the Potency entry was “inactive”. The result in experiment [4] was inactive. For `CC1=C(CC(=O)O)c2cc(F)ccc2/C1=C\c1ccc(S(C)=O)cc1` (stereo unspecified), the Potency result in experiment [3] was “inactive”. The compound was classed as inactive in experiment [4]. In the case of `O=C1Nc2ccc(Cl)cc2[C@@](C#CC2CC2)(C(F)(F)F)O1`, the compound was classed as inactive in experiment [6] and in experiment [5]. For `CNCCCC1c2ccccc2C=Cc2ccccc21`, the Potency result in experiment [3] was “inactive”. The compound was classed as inactive in experiment [4].

Turning to `C=Cc1c(C)c2cc3[nH]c(cc4nc(cc5nc(cc1[nH]2)C(C)=C5CCC(=O)O)C(CCC(=O)O)=C4C)c(C)c3C=C`, the Potency entry in experiment [3] was “inactive”. Besides, the result in experiment [4] was inactive.

Turning to `NC1CCN(c2cccc(Cl)n2)CC1`, the compound was classed as inactive in experiment [4].

In the case of `CN(C)CC[C@@H](c1ccc(Cl)cc1)c1ccccn1`, the result in experiment [4] was inactive.

On to `CNCC(O)c1ccc(O)c(O)c1` (stereo unspecified), for which the outcome in experiment [4] was inactive. Turning to `CC(CN(C)C)CN1c2ccccc2CCc2ccccc21` (stereo unspecified), in experiment [3], the Potency entry was “inactive”. In experiment [4], the compound was classed as inactive.

For the origin of these results see PubChem BioAssay (NCATS).
